In PubChem BioAssay (NCI):
About 79,000 compounds went through this panel and 15% of them were active in at least one assay; those are over-represented in the sample as a whole. Values without a mark were called inactive. Calls of active or inactive are those of the source. Cut-off read from the data, not from the text of the source: active = growth inhibition above about 70%; inactive = the rest.

How the values were obtained:
[1] = NCI Yeast Anticancer Drug Screen. Data for the rad50 strain (AID 155);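 note: 0% = growth of vehicle-only cultures of the same strain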; settings: S. cerevisiae rad50 strain growth inhibition; at 50.0 µM; hits give high values
Outline: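 DNA repair mutant yeast, compound exposure, growth read-out; inhibition is taken relative to vehicle.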

[2] = NCI Yeast Anticancer Drug Screen. Data for the mec2-1 strain (AID 157); settings: S. cerevisiae mec2-1 strain, at 50.0 µM, hits give high values
Outline: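 Using mec2-1 yeast: add compound, measure growth, express inhibition versus vehicle-treated cultures.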

[3] = NCI Yeast Anticancer Drug Screen. Data for the sgs1 mgt1 strain (AID 161);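 note: 0% = growth of cultures given vehicle only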; settings: S. cerevisiae sgs1 mgt1 strain, at 50.0 µM, hits give high values
Outline: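 Yeast cells carrying a defined DNA-repair defect were exposed to test compounds. Growth inhibition was measured relative to vehicle-treated controls.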

[4] = NCI Yeast Anticancer Drug Screen. Data for the cln2 rad14 strain (AID 165);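 note: 0% = growth equal to vehicle treated cultures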; settings: S. cerevisiae cln2 rad14 strain, at 50.0 µM, hits give high values
Outline: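 Yeast strain cln2 rad14, bearing defects in cell cycle control and DNA repair, serves as the test system; values reflect growth inhibition compared with vehicle.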

[5] = NCI Yeast Anticancer Drug Screen. Data for the bub3 strain (AID 167); settings: S. cerevisiae bub3 mutant strain, at 50.0 µM, hits give high values
Outline: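 In this screen, a yeast mutant lacking normal mitotic checkpoint function is challenged with compound. Relative growth versus vehicle gives the inhibition value.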

[6] = NCI Yeast Anticancer Drug Screen. Data for the mlh1 rad18 strain (AID 175); settings: S. cerevisiae mlh1 rad18 strain growth inhibition; at 50.0 µM; hits give high values
Outline: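 Steps: expose repair-defective yeast to compound; measure growth; express inhibition against vehicle-treated controls.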

Structure (SMILES)	growth inhibition [1]	growth inhibition [2]	growth inhibition [3]	growth inhibition [4]	growth inhibition [5]	growth inhibition [6]
CC1=Nc2cc(C)c(C)cc2N2C1=CC1=C(C(=O)c3cc4ccccc4cc3C1=O)C2C (stereo not drawn)	16%	9.8%	16.2%	23.1%	-3.85%	23.6%
OCc1cn(C(c2ccccc2)(c2ccccc2)c2ccccc2)cn1	-113%	-58.3%	-22.5%	-0.85%	-1%	-30.6%
Cc1ccc(N=Nc2c(C)nn(C(=S)S)c2C)cc1	71.9% (active)	39.4%	90% (active)	35.8%	83.3% (active)	96.2% (active)
O=C1c2cc3c(cc2C(=O)c2[nH]c(=O)ccc21)CCCC3	11.5%	25.9%	16%	0.85%	33.4%	35.6%
CC(C)CCN(CC(C)C)C(=O)c1ccc([N+](=O)[O-])cc1 (tested in a mixture with another compound)	16.1%	0.6%	8.75%	-3.25%	-5.6%	14.1%
CC(=O)OC1OC(COC(c2ccccc2)(c2ccccc2)c2ccccc2)C(OCc2ccccc2)C(OCc2ccccc2)C1OC(C)=O (stereo not drawn)	-14.3%	-18.1%	-21.1%	13.3%	0.45%	1.65%
CC1CC(=O)CC(C)C1 (stereo not drawn)	1.7%	-0.1%	-10.5%	-27.1%	19.9%	16.6%
Cn1c(N)cc(=O)n(C)c1=O	22.6%	3.95%	18%	0.1%	17.5%	27%
Cc1ccc(C2=C(c3ccc(C)cc3)CS(=O)(=O)C2)cc1	22.2%	-5.55%	-0.4%	-6%	-18.8%	-26.1%
O=Nc1c(-c2ccccc2)nnc(-c2ccccc2)c1N=O	-24.9%	6.95%	-0.3%	-54.8%	34.7%	-6.2%
O=C1NC2OCC(O)C(O1)C2O (stereo not drawn)	3.85%	1%	-13.3%	7.75%	-2.25%	16.3%
O=C(Nc1ccc(Br)cc1)c1ccccc1	14.4%	20.9%	0.35%	-31.5%	0.8%	22.1%
CC1CC(=O)c2c(O)ccc(O)c21 (stereo not drawn)	-6.1%	-3.65%	-8.9%	-17.4%	-8.15%	12.2%
N=C1N=Nc2nc(CC(=O)c3ccc(Cl)cc3Cl)c(O)n21	-9.8%	-8.35%	1.05%	-31.5%	-11.8%	-37.6%
COc1cc2cccc(N=Cc3ccccc3Cl)c2cc1OC	-8.7%	-7.4%	-11.3%	27.9%	8.55%	-3.8%
COC1/C=C/OC2(C)Oc3c(C)c(O)c4c(O)c(c(/C=N/OC/C=C(\C)CCC=C(C)C)c(O)c4c3C2=O)NC(=O)C(C)=C/C=C/C(C)C(O)C(C)C(O)C(C)C(OC(C)=O)C1C (stereo not drawn)	-0.15%	-0.5%	-2.65%	-10.9%	-8.95%	30.4%
Clc1ccc(C(Cl)(c2ccc(Cl)cc2)C(Cl)(Cl)Cl)cc1	-14.1%	-14.4%	-7.4%	-6.2%	32.9%	11.8%
CCOC(=O)CN(c1c(C)cc(C)c(N(CC(=O)OCC)S(=O)(=O)c2ccccc2)c1C)S(=O)(=O)c1ccccc1	40.5%	8.95%	24.8%	-9.2%	4.5%	19.9%
